# Screening results deposited in PubChem by NMMLSC.
# Rows were chosen to be rich in hits. Some 0.37% of all compounds tested hit in one or more screens of this group.
# Rab2A wt mod: modulators of GTP binding to Rab2A wildtype, primary screen, biochemical, dog, bead-based flow cytometry, multiplex; Ras-related protein Rab-2A (Canis lupus familiaris), P61105; GST-Rab2 wt beads, Bodipy-GTP binding; GTP binding activity, % at 10 µM; 0.19% of 190,000 active; AID 760, 2007;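 active means GTP binding activity at least 20 points away from 100%, either lowered or raised; inconclusive means signal likely due to the compound's own green fluorescence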
# Rab7 wt modul: modulators of GTP binding to Rab7, primary screen, biochemical, wildtype, multiplex bead flow cytometry | 0.055% of 190,000 active | GTP binding activity (percent of control), % at 10 µM | Rab7 GTPase wild type (dog), Bodipy-FL-GTP binding | GST-Rab7 beads, fluorescent GTP binding; actives lie on both sides; untreated = 100%, excess cold GTP = 0% | AID 758, 2007;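 active means fluorescent GTP binding to Rab7 beads changed by at least 20 points from the 100% baseline, either direction, mostly lower; inconclusive means compound itself probably fluorescent, or too few beads counted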;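 further: median green fluorescence of bound Bodipy-FL-GTP per Rab7 bead population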
# Rac1 wt modul: wildtype Rac1 GTP binding modulators, primary screen, biochemical, GST-Rac1 beads, flow cytometry, multiplex. GTP binding activity (% of control), % at 10 µM. Ras-related C3 botulinum toxin substrate 1 (Homo sapiens), P63000. fluorescent GTP binding; actives lie on both sides; 0 = cold GTP competed, 100 = untreated. 0.27% of 190,000 active;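 active means GTP binding activity at least 20 points away from the 100% control level, either lower or higher; inconclusive means compound flagged as likely green fluorescent, judged across all proteins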
# Rac1 mut GTP: GTP binding modulators of activated mutant Rac1, primary screen, biochemical, bead-based flow cytometry, multiplex, fluorescent GTP. Ras-related C3 botulinum toxin substrate 1 (Homo sapiens), P63000. GST-Rac1 activated beads; actives lie on both sides; 100% means binding = to untreated wells. percent activity (GTP binding), % at 10 µM. 0.11% of 190,000 active;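 active means GTP binding at least 20 percentage points away from the 100% baseline, in either direction, so actives lie on both sides; inconclusive means Compound likely fluorescent itself, or too few beads counted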
# HRas wt GTP bind: modulators of GTP binding to HRas wildtype, primary screen, biochemical, bead-based flow cytometry, multiplex | GST-Ras wt beads, Bodipy-FL-GTP binding; actives lie on both sides | 0.14% of 190,000 active | GTPase HRas (Homo sapiens), P01112 | GTP binding activity, % at 10 µM;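 active means GTP binding activity at least 20% away from the 100% baseline, either lowered as inhibitor or raised as activator; inconclusive means flagged as likely green fluorescent, judged across all proteins in the well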
# Target sequence (P01112 whole entry, looked up): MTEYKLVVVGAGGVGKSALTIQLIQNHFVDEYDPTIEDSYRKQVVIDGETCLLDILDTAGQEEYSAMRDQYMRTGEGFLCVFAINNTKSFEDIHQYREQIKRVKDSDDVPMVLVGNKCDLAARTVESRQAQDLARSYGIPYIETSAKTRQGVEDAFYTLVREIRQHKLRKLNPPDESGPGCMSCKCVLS
# Cdc42 wt GTP: modulators of GTP binding to wildtype Cdc42, primary screen, biochemical, multiplex bead flow cytometry, Bodipy-GTP | GST-Cdc42 beads; actives lie on both sides | 0.2% of 190,000 active | percent activity (GTP binding), % at 10 µM | AID 761, 2007;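 active means percent activity GTP binding at least 20 points away from the 100% baseline, either down as inhibitor or up as activator; inconclusive means compound flagged as likely green fluorescent from well-wide comparison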;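 further: median bead fluorescence of bound Bodipy-FL-GTP at 100 nM; below 100% means less GTP binding so inhibitor and above means activator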
# Target sequence (P60953 whole entry, looked up): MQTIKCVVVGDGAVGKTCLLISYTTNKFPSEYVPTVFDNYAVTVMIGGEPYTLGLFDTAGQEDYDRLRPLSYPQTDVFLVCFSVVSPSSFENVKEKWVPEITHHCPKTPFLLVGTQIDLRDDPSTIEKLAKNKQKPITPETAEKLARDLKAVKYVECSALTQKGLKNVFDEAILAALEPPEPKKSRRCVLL
# Numbers stand for hits; . = inactive; ? = inconclusive; [ ] = remark or other dose.
SMILES,Rab2A wt mod,Rab7 wt modul,Rac1 wt modul,Rac1 mut GTP,HRas wt GTP bind,Cdc42 wt GTP
COc1ccc(-c2csc(C3=C(O)CN(C(C)C)C3=N)n2)cc1OC,76.0,.,73.0,.,76.0,73.0
CSc1nc2ccc(NC(=O)C3CC(=O)N(Cc4ccco4)C3)cc2s1 (configuration not stated),.,.,.,.,.,75.0
COc1cccc(-n2nnnc2S(C)(=O)=O)c1,.,.,.,70,.,72
CCOC(=O)c1c(NC(=O)/C=C/c2ccc3c(c2)OCO3)sc(C)c1C,.,.,.,.,.,.
O=[N+]([O-])c1cc(Br)c(O)c(C=Nc2ccc(N3CCOCC3)cc2)c1,.,.,.,.,.,79
CSc1nc(Cc2ccccc2)cc(=O)[nH]1,120[activator],.,127[activator],122[activator],.,120[activator]
O=C(O)c1ccccc1OCCOc1ccccc1,130[activator],123[activator],157[activator],132[activator],123[activator],138[activator]
CC1CCN(c2ncccc2C(=O)O)CC1,130.0[activator],125.0[activator],156.0[activator],129.0[activator],128.0[activator],141.0[activator]
COc1cc(/C=C2/SC(=S)NC2=O)ccc1OS(=O)(=O)c1ccc(C)cc1,.,.,.,.,.,.
CC(C)CCN(C(=S)NC(=O)C1CCCCC1)c1c(N)n(Cc2ccccc2)c(=O)[nH]c1=O,.,.,.,.,.,.
COc1ccc2nc(-n3c(O)c(C4=c5ccccc5=NC4=O)[nH]c3=S)sc2c1,.,.,.,.,.,.
O=C(Nc1nc(-c2ccccn2)cs1)C1CC(=O)N(c2ccc3c(c2)OCCO3)C1 (configuration not stated),.,.,.,.,.,.
CCN(CC)C(=O)/C=C/c1ccc(OC)c(S(=O)(=O)N2CCCCC2)c1,.,.,.,.,.,.
COCCn1cnc2c1c(=O)n(CC(=O)OCC#N)c(=O)n2Cc1ccccc1,.,.,.,.,.,.
COc1cccc(/C=N/NC(=O)C(C)Sc2ccccc2)c1 (configuration not stated),.,.,.,.,.,.
Cc1ccc(S(=O)(=O)N2CCC(C(=O)NNC(=O)c3ccc(F)cc3)CC2)cc1,.,.,.,.,.,.
COc1ccc(-c2cc(-c3ccc(O)cc3)nc(N)c2C#N)cc1OC,79,.,69,.,.,.
Cc1ccc(-c2csc3nc(C)n(N)c(=O)c23)cc1,.,.,.,.,.,.
Cc1ccc(-c2csc3nc4c5ccccc5c(NCCCN5CCOCC5)nn4c(=O)c23)cc1,59.0,.,60.0,.,60.0,57.0
O=C(O)CC/C(=C\c1ccc(N2CCCC2)c([N+](=O)[O-])c1)c1nc2ccccc2s1,74.0,.,.,75.0,79.0,75.0
CS(=O)(=O)N1CCC(C(=O)N2CCN(c3ccccc3F)CC2)CC1,.,.,.,.,.,.
O=C(CCCc1nc2ccccc2s1)NNC(=O)CCN1CCN(Cc2ccccc2)CC1,.,.,.,.,.,.
CC(C)N(Cc1ccccc1)CC(O)COc1ccc(S(=O)(=O)N2CCOCC2)cc1Cl (configuration not stated),.,.,.,.,.,.
Cc1cc(C)cc(C(=O)N(NC(=O)Nc2ccc(Cl)cc2)C(C)(C)C)c1,.,74,.,.,.,.
CC1CCCN(C(=S)NC2CCCC2)C1 (configuration not stated),.,.,.,.,.,.
SMILES,Rab2A wt mod,Rab7 wt modul,Rac1 wt modul,Rac1 mut GTP,HRas wt GTP bind,Cdc42 wt GTP
Cc1nn(-c2ccc(F)cc2)c(Cl)c1/C=C(\CCC(=O)O)c1nc2ccccc2s1,76.0,79.0,72.0,65.0,.,68.0
O=c1c2ccccc2nc2c3ccccc3c(NCc3ccco3)nn12,66,.,77,.,68,67
O=C(O)/C=C/C(=O)Nc1cccnc1,31.0,20.0,34.0,34.0,38.0,31.0
O=C(CSc1ccc2nnc(-c3ccccn3)n2n1)Nc1nccs1,62.0,.,54.0,73.0,68.0,65.0
Cc1cc(C)nc(Nc2nc(=O)c3ccccc3s2)n1,.,.,165.0[activator],.,.,135.0[activator]
O=C(Nc1cccc(O)c1)c1ccccc1,.,.,.,.,.,.
CCOC(=O)CSc1ccc2nnc(-c3cccs3)n2n1,.,.,.,.,.,.
OCCC1CN(Cc2ccccc2O)CCN1CCc1ccccc1 (configuration not stated),16.0,10.0,12.0,13.0,18.0,16.0
OCCC1CN(Cc2cn[nH]c2C2CCCCC2)CCN1C1CCCC1 (configuration not stated),.,.,.,.,.,.
Cc1cc(-c2n[nH]c(=S)n2/N=C/c2ccc(Cl)c([N+](=O)[O-])c2)n[nH]1,.,.,.,.,.,.
Cn1nnnc1SCc1ccc(C(=O)Nc2nccs2)cc1,72.0,.,71.0,.,73.0,75.0
O=C(CSc1ccc2nnc(-c3ccc(F)cc3)n2n1)N1CCCc2ccccc21,.,.,.,.,.,.
CN(/N=C/c1cccnc1)C1=NS(=O)(=O)c2ccccc21,70.0,.,69.0,.,68.0,78.0
CN(c1cccc(NC(=O)CN(c2ccc(C34CC5CC(CC(C5)C3)C4)cc2)S(C)(=O)=O)c1)S(C)(=O)=O,.,.,.,.,.,.
COc1ccc(CCn2c(C)nc3c(c(=O)c4ccccc4n3C)c2=O)cc1,.,.,.,.,.,.
O=C(NCC(=O)N1CC(O)CC1C(=O)N1CCCC1C(=O)OCc1ccccc1)OCc1ccccc1 (configuration not stated),.,.,.,.,.,.
Cc1nc(-c2ccccc2)sc1C(=O)NN,120.0[activator],.,128.0[activator],.,.,125.0[activator]
O=C(C#Cc1ccccc1)c1ccc([N+](=O)[O-])cc1,.,.,.,77,.,.
O=C(O)CCSc1nc2ccccc2s1,.,.,.,.,.,.
CCC(CC)c1nnc(NC(=O)CCNC(=O)c2ccccc2Cl)s1,.,.,.,.,.,.
NC(=S)N=Nc1c(O)[nH]c2c(Br)cc(Br)cc12,74,.,71,.,75,75
CCOc1ccc2c(c1)c(N=Nc1cccc(C(=O)O)c1)c(O)n2C,.,.,.,.,.,.
O=C(O)CC/C(=C\c1ccccc1[N+](=O)[O-])c1nc2ccccc2s1,76.0,.,.,74.0,.,73.0
COc1cc(CCNc2ccc3nnc(-c4ccccc4)n3n2)cc(OC)c1OC,74.0,.,73.0,.,71.0,73.0
